Assay results as given in PubChem BioAssay AID1851 (National Center for Advancing Translational Sciences (NCATS), 2009).
The campaign covered roughly 16,000 compounds. About 5,700 (36%) were called active. Another 24% or so got no clear call; they are omitted. Calls come from the whole dose curve; as a rule, active = well fitted curve in the direction sought with a large enough effect; inconclusive = small, poorly fitted or top-dose-only effect, or effect the other way; inactive = no such curve, though single readings can be large or run the other way. The list shows a part of the results.

molecular target: Cytochrome P450 1A2 (Homo sapiens) (UniProt P05177); experiment: Cytochrome panel assay with activity outcomes; details: recombinant CYP, pro-luciferin dealkylation, luminescence, p450-cyp1a2; series mostly up to 57.1 µM; activity, negative = inhibition: at the top concentration
Sequence (P05177 whole entry, looked up): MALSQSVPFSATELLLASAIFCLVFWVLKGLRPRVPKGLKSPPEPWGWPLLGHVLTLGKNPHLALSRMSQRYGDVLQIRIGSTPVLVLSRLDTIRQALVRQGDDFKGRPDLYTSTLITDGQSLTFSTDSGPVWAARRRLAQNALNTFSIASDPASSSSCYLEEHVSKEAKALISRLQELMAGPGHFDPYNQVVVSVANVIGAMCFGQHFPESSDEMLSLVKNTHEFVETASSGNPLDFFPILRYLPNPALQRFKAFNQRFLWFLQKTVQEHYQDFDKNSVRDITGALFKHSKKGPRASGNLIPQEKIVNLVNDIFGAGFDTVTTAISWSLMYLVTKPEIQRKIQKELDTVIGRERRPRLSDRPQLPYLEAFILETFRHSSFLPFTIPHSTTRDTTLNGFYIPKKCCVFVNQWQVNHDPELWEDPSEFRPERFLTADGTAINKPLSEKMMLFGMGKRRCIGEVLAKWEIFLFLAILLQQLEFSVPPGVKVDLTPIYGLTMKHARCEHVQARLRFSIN
% is set by controls: 0 for no effect and ±100 for the full control effect.

Row | Structure (SMILES) | AC50 | activity, negative = inhibition
1 | O=C(c1ccc(Oc2ccc(C(F)(F)F)cn2)cc1)N1CCN(c2ccccc2)CC1 | – | -23.5% (inactive)
2 | CSC1=N/C(=C\c2ccc(C)cc2)C(=O)S1 | 2.82 µM (active) | –
3 | NCCCCCc1nnc(SCc2ccc(Cl)cc2Cl)o1 | 11.2 µM (active) | –
4 | Fc1ccc(NC(=S)NCCc2ccccc2)c(F)c1F | 5.62 µM (active) | –
5 | Cc1onc(-c2ccccc2Cl)c1C(=O)Nc1nnc(Cc2ccc(Cl)cc2)s1 | – | -24.7% (inactive)
6 | Cc1ccc(OCCCn2c(=O)sc3ccccc32)cc1 | – | -65.4% (inactive)
7 | O=C(CNC(=O)/C(=C\c1ccccc1)NC(=O)c1ccc(Br)cc1)OCc1ccccc1 | – | -27.8% (inactive)
8 | c1cc2c(cc1C1CCCCC1)c1c3n2CCN[C@H]3CCC1 | 15.8 µM (active) | –
9 | Cc1ccc(C2C(C(=O)c3ccco3)=C(O)C(=O)N2c2nnc(C)s2)cc1 (stereo not drawn) | – | 3.47% (inactive)
10 | Cc1nc2cnc(Oc3ccccc3)nc2n(-c2ccccc2)c1=O | 10 µM (active) | –
11 | O=C(Nc1cccc(F)c1)N1CCC2(CC1)CCN(C(=O)c1csnn1)CC2 | – | -6.38% (inactive)
12 | CCCC[C@H]1C[C@@H]1[C@@H]1N(P(=O)(c2ccccc2)c2ccccc2)[C@](CO)(c2ccccc2)CC12CC2 | – | -20.5% (inactive)
13 | C/C(Cl)=C\Cn1c(N2CCCC2)nc2c1c(=O)[nH]c(=O)n2C | 14.1 µM (active) | –
14 | O=C(O)c1ccccc1N/N=C\c1ccnc2ccccc12 | 11.2 µM (active) | –
15 | O=S(=O)(c1ccccc1)c1cnc(-c2cccnc2)nc1-c1ccc(Cl)cc1Cl | 8.91 µM (active) | –
16 | CNc1nc(-c2c(C)noc2C)nc2ccccc12 | 0.0501 µM (active) | –
17 | COC(=O)[C@@H]1C[C@H]1[C@@H](NC(=O)Oc1ccc(F)cc1)c1ccccc1 | 3.16 µM (active) | –
18 | O=C(c1cc(C(F)(F)F)cc(C(F)(F)F)c1)N1CCC[C@@]2(CCN(c3ccncc3)C2)C1 | – | 5.24% (inactive)
19 | COc1ccccc1CNCCCCCCNCCCCCCCCNCCCCCCNCc1ccccc1OC | – | 0.168% (inactive)
20 | c1ccc2nc(-c3ccncc3)ccc2c1 | 1 µM (active) | –
21 | COc1cc(COc2cc(N)c(Cl)cc2C(=O)CCC2CCN(CCNS(C)(=O)=O)CC2)cc(OC)c1 | – | -11.5% (inactive)
22 | Cc1ccc(S(=O)(=O)NCCSc2nnnn2C)cc1 | – | -4.13% (inactive)
23 | Cc1noc(C)c1C(=O)N1CCC2(CC1)CN(c1ncccn1)C2 | – | 13.8% (inactive)
24 | COCCCN=CC1=C(O)CC(C)(C)CC1=O | – | -13.1% (inactive)
25 | Cc1ccc(/C=C2\Sc3ccccc3C2=O)s1 | 1.78 µM (active) | –
26 | CN(C)c1ncc2nc(-c3cc(F)cc(F)c3)c(=O)n(CCC#N)c2n1 | – | -15.7% (inactive)
27 | Cc1ccc(C(=O)NC(=S)Nc2cc(-c3nc4ccccc4s3)ccc2C)cc1 | – | -18.7% (inactive)
28 | CC(=O)OCC(=O)[C@@]1(O)CC[C@@H]2[C@H]3CCC4=CC(=O)CC[C@]4(C)[C@]3(F)[C@@H](O)C[C@@]21C | – | -5.93% [at 25.6 µM] (inactive)
